The text below walks through data of a collection of fitness landscapes (doi:10.1126/science.1257360).

Whole data set: some 140,000 sequences, median “enrichment ratio after two sorts for PhoP signalling” near 0, cut for the highest 2% near 11. Shown is part of a subset that was picked to be rich in the highest values.

Sequences and labels used below:
B1: PhoQ; a variant is named by its letters at X, in order, P23837 (parent)
chain: MKKLLRLFFPLSLRVRFLLATAAVVLVLSLAYGMVALIGYSVSFDKTTFRLLRGESNLFYTLAKWENNKLHVELPENIDKQSPTMTLIYDENGQLLWAQRDVPWLMKMIQPDWLKSNGFHEIEADVNDTSLLLSGDHSIQQQLQEVREDDDDAEMTHSVAVNVYPATSRMPKLTIVVVDTIPVELKSSYMVWSWFIYVLSANLLLVIPLLWVAAWWSLRPIEALAKEVRELEEHNRELLNPATTRELTSLVRNLNRLLKSERERYDKYRTTLTDLTHSLKTPLXXLQXXLRSLRSEKMSVSDAEPVMLEQISRISQQIGYYLHRASMRGGTLLSRELHPVAPLLDNLTSALNKVYQRKGVNISLDISPEISFVGEQNDFVEVMGNVLDNACKYCLEFVEISARQTDEHLYIVVEDDGPGIPLSKREVIFDRGQRVDTLRPGQGVGLAVAREITEQYEGKIVAGESMLGGARMEVIFGRQHSAPKDE

In the assay the parent is B1. Description: enrichment ratio after two sorts for PhoP signalling (ratio (wild type AVST 3.29)); higher = more functional. As to conditions: with PhoP (E. coli).
Consider AIMF, for which the enrichment ratio came to 0.847.
As to GTSM, the enrichment ratio was found to be 10.6.
With ATMF, the enrichment ratio was 16.
In the case of ATHF, the enrichment ratio is at most 0.25.
With ITSF, the enrichment ratio is at most 0.25.
As for PAWP, the enrichment ratio is at most 0.25.
As to TTFE, the enrichment ratio is at most 0.25.
With KKLY, the enrichment ratio was at most 0.25.
AILY: the enrichment ratio turned out to be 1.94.
AKLY: the enrichment ratio amounted to 19.7.
Regarding HKLY, the enrichment ratio is at most 0.25.
AYLY: the enrichment ratio was at most 0.25.
Under ANLY stands 12; under TKLY, 16.4; under GNLY, 3.04.
Under DNLY stands at most 0.25.
Turning to LENP, the enrichment ratio was at most 0.25.
Then YGNS, with at most 0.25; and ELCS, with at most 0.25.
As for SDHR, the enrichment ratio was at most 0.25.
Turning to RTCY, the enrichment ratio is at most 0.25.
Regarding FQWN, the enrichment ratio is at most 0.25.
Turning to MMYS, the enrichment ratio was at most 0.25.
Consider QRYS, for which the enrichment ratio is at most 0.25.
With MLYS, the enrichment ratio is at most 0.25.
Take MCYS: the enrichment ratio was found to be 12.8.
On to MEYS, for which the enrichment ratio is 25.6.
With STYS, the enrichment ratio was 0.267.
As to KCYS, the enrichment ratio was at most 0.25.
On to MKYS, for which the enrichment ratio is at most 0.25.
For the variant QEYS, the enrichment ratio was 37.
On to LVRD, for which the enrichment ratio is at most 0.25.
Regarding RKTS, the enrichment ratio was at most 0.25.
Then MAFY, with 5.02; and VGMW, with at most 0.25.
Under LGMS stands at most 0.25; under GGMI, 12.3; under NIMI, at most 0.25.
Under LGMI stands 12.6.
As to GGMD, the enrichment ratio was at most 0.25.
As for TGMI, the enrichment ratio turned out to be 13.2.
As for RGMI, the enrichment ratio is at most 0.25.
Take VGMI: the enrichment ratio turned out to be 20.4.
Regarding LGMA, the enrichment ratio was at most 0.25.
Regarding VGMG, the enrichment ratio was at most 0.25.
For NGMI, the enrichment ratio was 0.49.
Consider DSTD, for which the enrichment ratio was at most 0.25.
As to HLRM, the enrichment ratio was at most 0.25.
For IPWT, the enrichment ratio was at most 0.25.
In the case of WPQK, the enrichment ratio was at most 0.25.
Then TMAW, with at most 0.25.
Under WDLT stands at most 0.25.
GWGM: the enrichment ratio was at most 0.25.
Then HMWI, with at most 0.25; and PRFL, with at most 0.25; and DFQL, with at most 0.25.
Take AGMG: the enrichment ratio is at most 0.25.
For AGMS, the enrichment ratio was found to be 3.53.
Under AGMI stands 16.4; under NSFT, at most 0.25; under YKQH, at most 0.25.
As for HDPL, the enrichment ratio was at most 0.25.
In the case of MNSV, the enrichment ratio was 16.9.
MNIV: the enrichment ratio is at most 0.25.
In the case of LNSV, the enrichment ratio was at most 0.25.
On to ANSV, for which the enrichment ratio turned out to be 7.03.
As to MNSK, the enrichment ratio is at most 0.25.
As for TNSV, the enrichment ratio was determined as 19.4.
Take QING: the enrichment ratio is at most 0.25.
As for PDEL, the enrichment ratio was at most 0.25.
Turning to TSHN, the enrichment ratio was determined as 0.659.
Under ENQD stands at most 0.25.
For NGTQ, the enrichment ratio is at most 0.25.
Regarding TSTQ, the enrichment ratio is 16.
Under MMTQ stands at most 0.25; under MKTQ, at most 0.25.
As for KSTQ, the enrichment ratio was at most 0.25.
Then TGTQ, with 17.7; and LCTQ, with at most 0.25; and HKTQ, with at most 0.25.
Under TMTQ stands 14.3; under TMLA, 2.72; under TKTQ, 12.6.
With NNTQ, the enrichment ratio was at most 0.25.
As for LGMC, the enrichment ratio was at most 0.25.
On to NWTN, for which the enrichment ratio is at most 0.25.
Then VCIS, with 0.315; and QCCN, with at most 0.25; and PNLQ, with 1.01.
Under SPYC stands at most 0.25; under YNMF, at most 0.25; under LKVT, at most 0.25.
Consider SFHI, for which the enrichment ratio was at most 0.25.
For VLMY, the enrichment ratio is at most 0.25.
Turning to EGRC, the enrichment ratio was at most 0.25.
Then EQYD, with at most 0.25.
Then SGTQ, with 17.4; and TITQ, with 12.5; and TILA, with 4.43.
Under STTQ stands 6.67; under SGTW, at most 0.25; under SLTQ, 6.15.
For the variant KYTQ, the enrichment ratio was at most 0.25.
SQTQ: the enrichment ratio was found to be 11.3.
For the variant NMTQ, the enrichment ratio is at most 0.25.
For the variant VCDC, the enrichment ratio is at most 0.25.
Then KHCF, with at most 0.25; and TKQF, with at most 0.25.
Regarding VNQI, the enrichment ratio is at most 0.25.
On to MAYV, for which the enrichment ratio was 15.4.
Turning to MAYF, the enrichment ratio was determined as 16.5.
With MEYF, the enrichment ratio is at most 0.25.
As for MAYE, the enrichment ratio was found to be 33.3.
For the variant MAYI, the enrichment ratio stood at 21.1.
As for MAYK, the enrichment ratio was at most 0.25.
With FDYV, the enrichment ratio is at most 0.25.
Regarding MAAY, the enrichment ratio was at most 0.25.
With NAYV, the enrichment ratio is at most 0.25.
As to NAYE, the enrichment ratio is at most 0.25.
MEYE: the enrichment ratio was at most 0.25.
Then FDYF, with at most 0.25.
MGDQ: the enrichment ratio was at most 0.25.
VFQR: the enrichment ratio was at most 0.25.
Under GVSL stands 5.42; under GQSH, at most 0.25; under YRWT, at most 0.25.
Under FKMN stands at most 0.25; under IMAN, at most 0.25; under MAHF, 9.56.
MAHE: the enrichment ratio was at most 0.25.
Under MAYN stands 16.6.
For the variant MAHI, the enrichment ratio was 24.7.
Under KAYN stands at most 0.25.
As for MAYM, the enrichment ratio was 9.25.
Turning to LMFI, the enrichment ratio is at most 0.25.
With VDKC, the enrichment ratio is at most 0.25.
In the case of PFWD, the enrichment ratio was found to be 3.08.
Then SWFV, with at most 0.25; and FCIG, with at most 0.25.
Turning to AKMH, the enrichment ratio worked out at 12.
As to ATCH, the enrichment ratio is at most 0.25.
As to ATTH, the enrichment ratio stood at 8.31.
On to AIMH, for which the enrichment ratio was found to be 4.85.
For the variant ATMH, the enrichment ratio was 12.3.
For HKMH, the enrichment ratio was at most 0.25.
For the variant QGLS, the enrichment ratio was found to be 3.82.
Then LDNH, with at most 0.25.
Then MEIS, with 13.8; and MEIV, with 6.05.
Then TEIS, with 11.4; and QEIS, with at most 0.25.
Consider NEIS, for which the enrichment ratio was at most 0.25.
With TEIV, the enrichment ratio was at most 0.25.
